Results on 5 compounds are retold here after PubChem BioAssay (NCATS).

Experiment [1] is described as follows: UWB1.289 Cancer Cell Toxicity qHTS against the NCATS CANVASS Library (AID 1347347). Also: nearly all actives have a fitted effect of over 60% in size. Also: potency is read from the fitted curve at half-maximal effect. In outline: (§1)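 Per well, 1000 cells; exposure 72 h with compound at 11 final concentrations; readout CellTiter-Glo luminescence.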
In general terms: In qHTS, concentration-response curves come from the screen itself.

The nature of experiment [2]: SW1088 Cancer Cell Toxicity qHTS against the NCATS CANVASS Library (AID 1347350). Also: nearly all actives have a fitted effect of over 75% in size. Also: potency is read from the fitted curve at half-maximal effect. A digest of the protocol:
as §1

Experiment [3] is described as follows: A2780 Cisplatin Sensitive Ovarian Cancer Cell Toxicity qHTS against the NCATS CANVASS Library (AID 1347353). Also: nearly all actives have a fitted effect of over 60% in size. Also: potency is read from the fitted curve at half-maximal effect. A digest of the protocol:
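Cells are plated at 750 per well and rest for 4 hours. Compounds are added across eleven concentrations, and incubated 72 hours before ATP is quantified by luminescence.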

Experiment [4] in a line: UWB1.289-WTBRCA1 Cancer Cell Toxicity qHTS against the NCATS CANVASS Library (AID 1347354). Also: potency is read from the fitted curve at half-maximal effect. A digest of the protocol: (§2)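 First, 1000 cells go into each well and rest for 4 hours. Next, an 11-point dilution range is pinned in. Plates then incubate 72 hours before CellTiter-Glo addition and luminescence reading.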
A short description of experiment [5]: HEK-293 Cancer Cell Toxicity qHTS against the NCATS CANVASS Library (AID 1347355). Also: nearly all actives have a fitted effect of over 65% in size. Also: potency is read from the fitted curve at half-maximal effect. In outline: as §2
Experiment [6] has as its system NAD(P)H diaphorase (Clostridium kluyveri). Description: Diaphorse counterscreen qHTS: Assay Interference Panel against the NCATS CANVASS Library (AID 1347362). A digest of the protocol: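 Counterscreen for coupling-enzyme interference: resorufin fluorescence from resazurin/NADH turnover, read after 5 min at room temperature. Compounds were tested over an 11-point series after 15 min dark preincubation with diaphorase in PBS-Tween.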
A general note: Counterscreens check selectivity or assay interference.

The nature of experiment [7]: KB-8-5-11 Cancer Cell Toxicity qHTS against the NCATS CANVASS Library (AID 1347364). Also: nearly all actives have a fitted effect of over 75% in size. Also: potency is read from the fitted curve at half-maximal effect. A digest of the protocol:
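Terse: KB-8-5-11, 500 cells/well, 72 hr, 37C/5% CO2, 11-pt titration, CellTiter-Glo readout; confirmatory runs ± 1uM tariquidar in medium.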

Experiment [8] can be described thus: SDT Cancer Cell Toxicity qHTS against the NCATS CANVASS Library (AID 1347365). Also: nearly all actives have a fitted effect of over 60% in size. Also: potency is read from the fitted curve at half-maximal effect. In outline:
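Cytotoxicity is measured from cellular ATP: compounds in an 11-point concentration series are pinned onto SDT cells, incubated 72 hr at 37C, then CellTiterGlo is added and luminescence read.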

Experiment [9] in a line: KB-3-1 Cancer Cell Toxicity qHTS against the NCATS CANVASS Library (AID 1347366). Also: series mostly up to about 46 µM; nearly all actives have a fitted effect of over 75% in size. A digest of the protocol:
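Seed KB-3-1 cells at 500/well in DMEM with 10% FBS, add compounds, incubate 72 hr at 37C and 5% CO2, then add CellTiter-Glo and read luminescence after 10 minutes.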

Experiment [10] is described as follows: qHTS for Hypoxia signaling pathway (HIF-1) antagonists against the NCATS CANVASS Library (AID 1347374). Also: nearly all actives have a fitted effect of over 60% in size. Also: potency is read from the fitted curve at half-maximal effect. In outline:
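Antagonism scored as loss of CoCl2-driven (60 uM stock added) HRE beta-lactamase signal, read by CCF4 FRET at 460/530 nm. Compounds were tested in an 11-point series on ME-180 reporter cells for 17 hrs at 37C, with parallel CellTiter-Glo cytotoxicity.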

Experiment [11] can be described thus: qHTS for Hypoxia signaling pathway (HIF-1) agonists against the NCATS CANVASS Library (AID 1347375). In outline:
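Cells plated and rested 5 h, compounds pinned in DMSO across 11 concentrations, incubated 17 h at 37C, loaded with CCF4-AM for 2 h, fluorescence read at 460 and 530 nm, then CellTiter-Glo luminescence measured for viability and normalization.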

Experiment [12] in a line: DH5-alpha competent E. coli microbial cell viability qHTS against the NCATS CANVASS Library (AID 1347377). The note with it: outcome: dose series up to 46.1 µM unless noted. A digest of the protocol: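 Bacteria were dispensed at 0.2 OD, then compounds were pin-transferred. Plates were incubated overnight at 37C, after which BacTiter-Glo was added and luminescence measured 20 min later.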

Experiment [13] can be described thus: qHTS for H2AX Agonists against the NCATS CANVASS Library (AID 1347378).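 Also: phospho-H2AX S139 level in CHO-K1 lysates by TR-FRET emission ratio.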 A digest of the protocol: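 Following overnight seeding, CHO-K1 cells are incubated with a concentration series of compound for 3 hr at 37C (final DMSO 0.76%). Cells are then lysed, detection antibodies added, and emission ratio 665/620 nm recorded after 24 hr at room temperature.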
Experiment [14] is described as follows: qHTS for Activators of p53 Stress Response Pathway screened against the NCATS CANVASS Library (AID 1347388). A digest of the protocol: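 Beta-lactamase reporter driven by p53 response elements in HCT-116 cells, read as the 460 nm/530 nm emission ratio after CCF4 loading, following 16 h of exposure to an 11-point series. Cell viability was measured in the same wells by CellTiter-Glo luminescence.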

The nature of experiment [15]: Secretion counterscreen for inhibitors of the SERCaMP assay screened against the NCATS CANVASS Library (AID 1347390).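 Also: light from luciferase secreted into medium read as a measure of general secretion.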 Also: potency is read from the fitted curve at half-maximal effect. In outline:
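Counterscreen identifying compounds that disrupt secretion, using SH-SY5Y cells with a constitutively secreted Gaussia luciferase reporter. A 20 h compound exposure (top 77 uM) precedes luminescent detection with coelenterazine.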

A short description of experiment [16]: qHTS for activators of dead-cell proteases activity screened against the NCATS CANVASS Library (AID 1347392).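 Also: luminescence from protease leaking out of membrane-damaged cells cleaving impermeant substrate; rising signal means more cytotoxicity.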 In outline: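 Luminescent dead-cell protease readout (AAF-aminoluciferin, 15 min, room temperature) after 5 h compound treatment of HepG2 cells (2000/well, pre-attached 18 h). Eleven concentrations.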
Experiment [17] in a line: qHTS for inhibitors of ER calcium dysfunction: SERCaMP assay screened against the NCATS CANVASS Library (AID 1347393). Also: nearly all actives have a fitted effect of over 40% in size. Also: potency is read from the fitted curve at half-maximal effect. A digest of the protocol:
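Thapsigargin-induced ER calcium depletion drives GLuc-SERCaMP secretion from SH-SY5Y cells; compounds given 16 h beforehand were scored by lowered coelenterazine luminescence after 4 h challenge.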

Experiment [18] can be described thus: qHTS for inhibitors of Wild type Zika virus screened against the NCATS CANVASS Library (AID 1347396). Also: potency is read from the fitted curve at half-maximal effect. In outline: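 Using ATP-based luminescence (CellTiter Glo), this screen scores rescue of Vero 766 cells from wild-type Zika killing at 72 h post-infection. Compounds are tested in a concentration series.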
Experiment [19] in a line: Viability qHTS for inhibitors of the SERCaMP assay screened against the NCATS CANVASS Library (AID 1347400). Also: nearly all actives have a fitted effect of over 70% in size. Also: potency is read from the fitted curve at half-maximal effect. A digest of the protocol:
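Seed SH-SY5Y-GLuc SERCaMP MJH297 cells at 1000 per well, incubate 4 h, add compounds across an 11-point range, incubate 48 h at 37C, then add CellTiter-Glo and read luminescence.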

Experiment [20] is described as follows: Redox Reaction Profiling qHTS: Assay Interference Panel against the NCATS CANVASS Library (AID 1347401). A digest of the protocol: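 Redox-cycling liability assessed as DTT-driven conversion of resazurin (5 uM, with 200 uM DTT, HEPES pH 7.3) to fluorescent resorufin. Fluorescence at 525/598 nm measured initially and after 15 min dark incubation.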

Inconclusive results are not listed. A number with no mark means an inactive call. Active and inactive are the calls of the source. Calls follow the shape of the dose curve; as a rule, active = well fitted curve in the direction sought with a large enough effect; inconclusive = small, poorly fitted or top-dose-only effect, or another doubt; inactive = no such curve, though single readings can be large; an effect the other way counts as inactive or inconclusive.

Regarding `C/C=C/c1cc(OC)c2c(c1)[C@@H](C)[C@H](c1ccc(O)c(OC)c1)O2`, the Potency result in [1], in experiment [2], in experiment [3], in [4], in [5] and in experiment [6] was “inactive” in each case. The Potency entry in experiment [7], in experiment [8], in [9], in experiment [10], in experiment [11] and in experiment [13] was “inactive” each time. In addition, the Potency entry in experiment [14], in experiment [15], in experiment [16], in experiment [18], in experiment [19] and in experiment [20] was “inactive” throughout. In addition, the call in experiment [12] was inactive. Further, the Potency in experiment [17] is 24.3 µM (active).

As for `CC(=O)O[C@@H]1C=C2C(=O)OC[C@]2(O)[C@@]2(C)CCCC(C)(C)[C@H]12`, the Potency was 10.6 µM (active) in [1]; 5.3 µM (active) in experiment [2]; 1.32 µM (active) in [3]; 21.1 µM (active) in experiment [4]; 8.33 µM (active) in experiment [5]; 18.7 µM (active) in experiment [7]. In addition, the Potency in experiment [8] is 13.2 µM (active); in experiment [10], 7.47 µM (active); in experiment [15] it was 15.3 µM (active); in experiment [18] it was 26.1 µM (active); in experiment [19] it was 12 µM (active). Further, the Potency result in experiment [6], in [14], in experiment [17] and in experiment [20] was “inactive” throughout.

On to `C/C=C1/CC[C@@H]2c3[nH]c4ccccc4c3CCN2C1`, for which the Potency result in experiment [2], in [3], in [4], in experiment [6], in experiment [7] and in [8] was “inactive” each time. The Potency result in experiment [9], in [10], in [11], in experiment [13], in experiment [14] and in experiment [15] was “inactive” throughout. Besides, the Potency result in experiment [16], in experiment [18], in experiment [19] and in [20] was “inactive” each time. In addition, the compound was classed as inactive in experiment [12]. The Potency in experiment [17] is 19.3 µM (active).

On to `C[C@@]12CCC[C@@](C)(C(=O)O)[C@H]1C[C@@H](O)[C@]13C[C@H]4C[C@H](O[C@@]4(C)C1)[C@@H]23`, for which the Potency entry in [1], in [2], in [3], in experiment [4], in experiment [5] and in [6] was “inactive” throughout. For the same compound, the Potency entry in [7], in [8], in [9], in experiment [10], in experiment [11] and in [13] was “inactive” in each case. Further, the Potency entry in experiment [14], in experiment [15], in experiment [16], in [17], in experiment [18] and in experiment [19] was “inactive” in each case. Moreover, in experiment [20], the Potency entry was “inactive”. For the same compound, the compound was called inactive in [12].

With `C=C[C@@]1(C)CC[C@@H]([C@H](C)C(=O)/C=C/C(C)C)O1`, the Potency entry in [1], in [2], in [3], in [4], in experiment [5] and in experiment [6] was “inactive” in each case. The Potency result in experiment [7], in [8], in [9], in experiment [10], in [11] and in [13] was “inactive” each time. Besides, the Potency entry in experiment [14], in experiment [15], in experiment [16], in experiment [18], in [19] and in [20] was “inactive” throughout. Further, the compound was classed as inactive in [12].
